In PubChem BioAssay (NCI) one finds growth inhibition data, which are given here for 10 compounds.

The panel holds about 79,000 compounds, 15% with a hit somewhere; the sample as a whole holds those more often. A number with no mark means an inactive call. Calls of active or inactive are those of the source. Cut-off read from the data, not from the text of the source: active = growth inhibition above about 70%; inactive = the rest.

Test [1] in a line: NCI Yeast Anticancer Drug Screen. Data for the rad50 strain (AID 155).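 Note: 0% = growth of vehicle-only cultures of the same strain.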 Conditions: S. cerevisiae rad50 strain growth inhibition, active compounds read high. In a few lines: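 Cells are treated with compound, grown, and their growth is then scored against vehicle-only cultures of the same repair-deficient yeast strain.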
The nature of test [2]: NCI Yeast Anticancer Drug Screen. Data for the mec2-1 strain (AID 157). As to conditions: S. cerevisiae mec2-1 strain, active compounds read high. In a few lines: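 Mutant yeast (mec2-1) grown with compound; growth inhibition relative to vehicle control reported.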
A short description of test [3]: NCI Yeast Anticancer Drug Screen. Data for the sgs1 mgt1 strain (AID 161).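 Note: 0% = growth of cultures given vehicle only.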 As to conditions: S. cerevisiae sgs1 mgt1 strain, active compounds read high. The essentials:
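This yeast growth screen uses a strain with defined DNA-repair lesions; compound-treated growth is compared with vehicle-treated growth.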

Test [4] is described as follows: NCI Yeast Anticancer Drug Screen. Data for the cln2 rad14 strain (AID 165).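 Note: 0% = growth equal to vehicle treated cultures.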 Conditions: S. cerevisiae cln2 rad14 strain, active compounds read high. In a few lines: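 Readout is yeast growth inhibition versus vehicle-treated controls, using a strain with cln2 and rad14 alterations exposed to compound.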
Test [5] can be described thus: NCI Yeast Anticancer Drug Screen. Data for the bub3 strain (AID 167). Conditions: S. cerevisiae bub3 mutant strain, active compounds read high. The essentials: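 Part of a panel of yeast mutants defective in DNA damage repair or cell cycle regulation. Each strain is grown with compound, and inhibition is calculated relative to solvent-treated cultures.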
Test [6] in a line: NCI Yeast Anticancer Drug Screen. Data for the mlh1 rad18 strain (AID 175). Conditions: S. cerevisiae mlh1 rad18 strain growth inhibition, active compounds read high. The essentials:
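Genetically defined yeast (DNA repair-deficient) exposed to compounds; growth inhibition determined relative to vehicle.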

The mark [7] stands for this setting: at 5.0 µM (retest, dose inferred, filed as 0.5).
[8] abbreviates: at 50.0 µM (retest, dose inferred, filed as 5.0).

With `N#CC(C#N)=NNc1cccc(Cl)c1Cl`, the growth inhibition in test [1] (setting [7]) is 43%; in test [1] (setting [8]), 73% (active); in test [1] (at 50.0 µM), 90.8% (active); in test [2] (setting [7]), 48%; in test [2] (setting [8]), 75% (active); in test [2] (at 50.0 µM), 92.7% (active). In addition, the growth inhibition in test [3] (setting [7]) was 31%; in test [3] (setting [8]), 100% (active); in test [3] (at 50.0 µM) it was 93.2% (active); in test [4] (setting [7]), 71% (active); in test [4] (setting [8]), 100% (active); in test [4] (at 50.0 µM), 90.7% (active). Besides, the growth inhibition in test [5] (setting [7]) was 25%; in test [5] (setting [8]) it was 100% (active); in test [5] (at 50.0 µM), 91.8% (active); in test [6] (setting [7]) it was 41%; in test [6] (setting [8]), 66%; in test [6] (at 50.0 µM), 90.2% (active).
With `[O-][n+]1onc2c1-c1nonc1CC2`, the growth inhibition in test [1] (setting [7]) is 21%; in test [1] (setting [8]) it was 9%; in test [1] (at 50.0 µM), -33.5%; in test [2] (setting [7]), -16%; in test [2] (setting [8]) it was -6%; in test [2] (at 50.0 µM), 5.65%. Further, the growth inhibition in test [3] (setting [7]) was 4%; in test [3] (setting [8]) it was 22%; in test [3] (at 50.0 µM), -10.3%; in test [4] (setting [7]), 8%; in test [4] (setting [8]), 21%; in test [4] (at 50.0 µM), 16%. In addition, the growth inhibition in test [5] (setting [7]) is 6%; in test [5] (setting [8]) it was 19%; in test [5] (at 50.0 µM) it was -3.95%; in test [6] (setting [7]), -2%; in test [6] (setting [8]) it was 11%; in test [6] (at 50.0 µM), 1.15%.
Take `CC12CCC3C(CCC4Cc5nc6nnnn6cc5CC43C)C1CCC2O` (stereo not given): the growth inhibition in test [1] (setting [7]) was 4%; in test [1] (setting [8]), 79% (active); in test [1] (at 50.0 µM) it was 55%; in test [2] (setting [7]) it was 20%; in test [2] (setting [8]), 71% (active); in test [2] (at 50.0 µM), 40.9%. In addition, the growth inhibition is 14% in test [3] (setting [7]); 85% (active) in test [3] (setting [8]); 51% in test [3] (at 50.0 µM); 4% in test [4] (setting [7]); 44% in test [4] (setting [8]); 29.6% in test [4] (at 50.0 µM). For the same compound, the growth inhibition in test [5] (setting [7]) was 2%; in test [5] (setting [8]), 38%; in test [5] (at 50.0 µM), 53.8%; in test [6] (setting [7]), 11%; in test [6] (setting [8]), 82% (active); in test [6] (at 50.0 µM) it was 47%.
With `Clc1cc[c]([Tl][c]2ccc(Cl)cc2)cc1`, the growth inhibition in test [1] (setting [7]) is 94% (active); in test [1] (setting [8]) it was 98% (active); in test [1] (at 50.0 µM), 22.9%; in test [2] (setting [7]), 97% (active); in test [2] (setting [8]) it was 100% (active); in test [2] (at 50.0 µM), 11.2%. In addition, the growth inhibition in test [3] (setting [7]) is 90% (active); in test [3] (setting [8]), 99% (active); in test [3] (at 50.0 µM), 82.8% (active); in test [4] (setting [7]), 92% (active); in test [4] (setting [8]), 97% (active); in test [4] (at 50.0 µM), 94.3% (active). In addition, the growth inhibition in test [5] (setting [7]) was 95% (active); in test [5] (setting [8]), 98% (active); in test [5] (at 50.0 µM), 89.7% (active); in test [6] (setting [7]), 94% (active); in test [6] (setting [8]) it was 98% (active); in test [6] (at 50.0 µM), -1.3%.
On to `ClC1=C(Cl)C2(Cl)C(Cl)CC1(Cl)C2(Cl)Cl` (stereo not given), for which the growth inhibition in test [1] (setting [7]) is 0%; in test [1] (setting [8]) it was -1%; in test [1] (at 50.0 µM), 62%; in test [2] (setting [7]) it was -5%; in test [2] (setting [8]), -1%; in test [2] (at 50.0 µM) it was 40.5%. In addition, the growth inhibition is -3% in test [3] (setting [7]); -24% in test [3] (setting [8]); 68.5% in test [3] (at 50.0 µM); 0% in test [4] (setting [7]); -9% in test [4] (setting [8]); 70.2% (active) in test [4] (at 50.0 µM). The growth inhibition is 0% in test [5] (setting [7]); 2% in test [5] (setting [8]); 1.4% in test [5] (at 50.0 µM); 14% in test [6] (setting [7]); 2% in test [6] (setting [8]); 83.7% (active) in test [6] (at 50.0 µM).
Consider `[C-]#[O+].[C-]#[O+].[Mo].[N-]=Nc1ccc([N+](=O)[O-])cc1.[c-]1[c-][c-][cH-][c-]1`, for which the growth inhibition is -1% in test [1] (setting [7]); 69% in test [1] (setting [8]); 93.7% (active) in test [1] (at 50.0 µM); -6% in test [2] (setting [7]); 55% in test [2] (setting [8]); 21.3% in test [2] (at 50.0 µM). Further, the growth inhibition is 2% in test [3] (setting [7]); 86% (active) in test [3] (setting [8]); 84.9% (active) in test [3] (at 50.0 µM); 9% in test [4] (setting [7]); 26% in test [4] (setting [8]); 8.7% in test [4] (at 50.0 µM). Moreover, the growth inhibition in test [5] (setting [7]) is -12%; in test [5] (setting [8]), 71% (active); in test [5] (at 50.0 µM), 4.95%; in test [6] (setting [7]), 2%; in test [6] (setting [8]), 75% (active); in test [6] (at 50.0 µM) it was 79.3% (active).
`Cc1c(=O)n(O)c2ccccc2[n+]1[O-]`: the growth inhibition in test [1] (setting [7]) is 4%; in test [1] (setting [8]) it was 21%; in test [1] (at 50.0 µM), 4.05%; in test [2] (setting [7]), 4%; in test [2] (setting [8]), 31%; in test [2] (at 50.0 µM), 0.75%. Besides, the growth inhibition is 4% in test [3] (setting [7]); 24% in test [3] (setting [8]); 7.3% in test [3] (at 50.0 µM); 4% in test [4] (setting [7]); 14% in test [4] (setting [8]); 32.5% in test [4] (at 50.0 µM). For the same compound, the growth inhibition in test [5] (setting [7]) was 1%; in test [5] (setting [8]), 16%; in test [5] (at 50.0 µM) it was 12.6%; in test [6] (setting [7]), 5%; in test [6] (setting [8]), 51%; in test [6] (at 50.0 µM), 16.5%.
For `CC(=O)[O][Sn]([CH3])([CH3])[c]1ccccc1`, the growth inhibition in test [1] (setting [7]) is 2%; in test [1] (setting [8]) it was 78% (active); in test [1] (at 50.0 µM), 81.2% (active); in test [2] (setting [7]), 3%; in test [2] (setting [8]), 50%; in test [2] (at 50.0 µM), 82.8% (active). The growth inhibition in test [3] (setting [7]) is 1%; in test [3] (setting [8]) it was 92% (active); in test [3] (at 50.0 µM) it was 92.5% (active); in test [4] (setting [7]), -13%; in test [4] (setting [8]), 77% (active); in test [4] (at 50.0 µM) it was 74.9% (active). Moreover, the growth inhibition is -6% in test [5] (setting [7]); 83% (active) in test [5] (setting [8]); 84.2% (active) in test [5] (at 50.0 µM); 3% in test [6] (setting [7]); 94% (active) in test [6] (setting [8]); 96.3% (active) in test [6] (at 50.0 µM).
For `CC1=C(O)C(=O)C=C2C1=CC=C1[C@@]2(C)CC[C@@]2(C)[C@@H]3C[C@](C)(C(=O)O)CC[C@]3(C)CC[C@]12C`, the growth inhibition was 65% in test [1] (setting [7]); 96% (active) in test [1] (setting [8]); 90% (active) in test [1] (at 50.0 µM); 74% (active) in test [2] (setting [7]); 98% (active) in test [2] (setting [8]); 93.5% (active) in test [2] (at 50.0 µM). The growth inhibition was 83% (active) in test [3] (setting [7]); 99% (active) in test [3] (setting [8]); 93.6% (active) in test [3] (at 50.0 µM); 92% (active) in test [4] (setting [7]); 98% (active) in test [4] (setting [8]); 91% (active) in test [4] (at 50.0 µM). Also, the growth inhibition is 95% (active) in test [5] (setting [7]); 99% (active) in test [5] (setting [8]); 92.5% (active) in test [5] (at 50.0 µM); 74% (active) in test [6] (setting [7]); 97% (active) in test [6] (setting [8]); 84% (active) in test [6] (at 50.0 µM).
For the compound `CC(CCc1ccccc1)NC(C)C(O)c1ccc(O)cc1` (stereo not given), the growth inhibition in test [1] (setting [7]) was 1%; in test [1] (setting [8]), 32%; in test [1] (at 50.0 µM) it was 49%; in test [2] (setting [7]), 4%; in test [2] (setting [8]), 55%; in test [2] (at 50.0 µM), 28.6%. Besides, the growth inhibition was 23% in test [3] (setting [7]); 66% in test [3] (setting [8]); 52.2% in test [3] (at 50.0 µM); 9% in test [4] (setting [7]); 42% in test [4] (setting [8]); 68.3% in test [4] (at 50.0 µM). In addition, the growth inhibition in test [5] (setting [7]) was 9%; in test [5] (setting [8]) it was 40%; in test [5] (at 50.0 µM), 64.8%; in test [6] (setting [7]) it was 45%; in test [6] (setting [8]), 71% (active); in test [6] (at 50.0 µM), 78.1% (active).
